The term inhibition denotes the relative decrease from the control value, in per cent.

The results in this text go back to PubChem BioAssay AID602399 (Sanford-Burnham Center for Chemical Genomics, 2012).

SMILES strings stand for the structures. The campaign covered roughly 360,000 compounds. About 2,800 (0.78%) were called active. Cut-off read from the data, not from the text of the source: active = inhibition above about 26%; inactive = the rest. Shown is part of a subset that was picked to be rich in actives.

In this test the test system is Nicotinate-nucleotide adenylyltransferase NadD (Staphylococcus aureus N315). In words: S. aureus NadD enzyme activity blockers – biochemical, colorimetric, uHTS, primary screen (AID 602399). To be noted: purified NadD enzyme, colorimetric absorbance read-out; at 20 µM; hits give high values.
Take `Cc1ccc(C(=O)N/C(=C\c2cn(C)c3ccccc23)C(=O)N2CCN(C)CC2)cc1`: the inhibition is -3.04% (inactive).

Regarding `C=CCOc1ccc(/C=C/C(=O)OCC(=O)NCC2CCCO2)cc1` (stereo unspecified), the inhibition was 0.0871% (inactive).

For the molecule `O=C1CC(c2cccc(Cl)c2)CC(O)=C1C=Nc1ccccc1` (stereo unspecified), the inhibition was -3.63% (inactive).

With `COCCNC(=O)CN(Cc1ccco1)C(=O)CCC(=O)Nc1nccs1`, the inhibition is -5.06% (inactive).

With `CC1CN(C(=O)c2ccccc2NS(=O)(=O)c2cccc([N+](=O)[O-])c2)CC(C)O1` (stereo unspecified), the inhibition was 4.4% (inactive).

For `CCn1cc(C(=O)NCC2CCCO2)c(=O)c2cc(S(=O)(=O)N3CCCCC3)ccc21` (stereo unspecified), the inhibition was 8.79% (inactive).

Consider `CCn1c(SCC(=O)N/N=C/c2ccccc2OCC(=O)O)nnc1-c1ccc(C(C)(C)C)cc1`, for which the inhibition is 5.5% (inactive).

As to `c1ccc(-c2nccc(-c3ccc(-n4cnc5ccccc54)cc3)n2)nc1`, the inhibition was 65.6% (active).

Turning to `CCOC(=O)N1CCC(N2Cc3cccc(C(=O)Nc4c(C)cccc4CC)c3C2=O)CC1`, the inhibition is 8.26% (inactive).

In the case of `Cc1ccc(C(=O)N/C(=C/c2ccco2)C(=O)NCCc2c[nH]c3ccccc23)cc1C`, the inhibition is 2.77% (inactive).

Consider `CC(=O)N1c2ccc(S(=O)(=O)N3CCC(C(=O)NC4CCCCC4C)CC3)cc2CC1C` (stereo unspecified), for which the inhibition was 1.28% (inactive).

Regarding `O=C(CCc1ccccc1)Nc1ccc(NC(=O)C2CCCCC2)nc1`, the inhibition was -0.446% (inactive).

With `C[C@H](NC(=O)CC[C@H]1O[C@@H](n2ccc(=O)[nH]c2=O)[C@H](O)[C@@H]1O)c1cccc2ccccc12`, the inhibition is -3.28% (inactive).

Regarding `COc1ccc(-n2c(-c3ccc(Cl)cc3)n[nH]c2=S)c(OC)c1`, the inhibition is 5.69% (inactive).

Consider `COc1cc(-c2noc(C3CCCN(S(=O)(=O)c4cccc(Cl)c4)C3)n2)cc(OC)c1OC` (stereo unspecified), for which the inhibition is -12.5% (inactive).

`COc1cccc(-n2c(=S)sc3c(=O)n(-c4ccccc4OC)c(SCC4OCCO4)nc32)c1`: the inhibition is -4.72% (inactive).

In the case of `COc1ccc(Cc2nnc(SCC(=O)N(c3ccccc3)C(C)C)n(N)c2=O)cc1`, the inhibition was -0.371% (inactive).

`O=C(CNC(=O)c1ccc2ccccc2c1)Nc1ncccc1O`: the inhibition is 6.33% (inactive).

Take `CNC(=O)C1CCN(S(=O)(=O)c2c(C)noc2/C=C/c2cccc(C)c2)CC1`: the inhibition is -4.39% (inactive).

On to `COc1ccccc1N(CC(=O)N1CCCCC1)S(=O)(=O)c1ccccc1`, for which the inhibition was 0.503% (inactive).

On to `Cc1nc(N)nc(Cl)c1CCC1OCCO1`, for which the inhibition is -2.19% (inactive).

As for `Cc1cc(=O)[nH]c(SCc2ccc(Cl)cc2)n1`, the inhibition was -4.15% (inactive).

Regarding `C/C(=N\NC(=O)CNc1cccc2ccccc12)c1ccc(Br)s1`, the inhibition was 64.5% (active).

For the molecule `Cc1ccc(-c2csc(N3CCN(c4cc5c(cc4Cl)nc(-c4ccncc4)n5CCOCCO)CC3)n2)cc1`, the inhibition is -0.493% (inactive).

With `COc1cccc(/C=C/C(=O)Nc2ccc3c(c2)OCCO3)c1`, the inhibition is -5.58% (inactive).

Take `COC(=O)c1ccc(/C=N/OCC(=O)Nc2cc(F)ccc2F)cc1`: the inhibition was -3.44% (inactive).

As for `CC(C)(C)c1ccc(Cn2nnc3c(=O)[nH]c(C4CCCN(C(=O)c5ccco5)C4)nc32)cc1` (stereo unspecified), the inhibition is 4.55% (inactive).

As to `COc1cccc(CN(C)CC(=O)Nc2sc3c(c2C#N)CCC3)c1`, the inhibition is -5.48% (inactive).

As for `CCCCCOc1ccc(/C=C/C(=O)NCCc2nc3ccccc3[nH]2)cc1OC`, the inhibition was 0.224% (inactive).

`CCOC(=O)[C@]12CCCC=C1N(Cc1ccc(Cl)cc1Cl)C(=O)[C@H](CC(=O)N1CCCCC1)C2`: the inhibition was -1.55% (inactive).

For the molecule `O=C1CC2(CCCC2)Oc2ccc(Cl)cc21`, the inhibition is -1.24% (inactive).

On to `CCCCc1ccc(S(=O)(=O)NC(=O)C2(C)CCN2C(=O)c2c(C)noc2C)cc1` (stereo unspecified), for which the inhibition was -0.915% (inactive).

For the molecule `CC(C)[C@@H]1NC(=O)c2cc([N+](=O)[O-])cc(I)c2NCCC[C@@H](C(=O)NC(CC(=O)O)C(N)=O)NC(=O)[C@H](CO)NC1=O` (stereo partly specified), the inhibition was -2.22% (inactive).

For `S=c1[nH]nc(-c2cc(-c3ccccc3)n[nH]2)n1/N=C/c1c2ccccc2cc2ccccc12`, the inhibition is 49.4% (active).

As to `CC1=CC2=NC(=O)/C(=C/c3coc4ccccc4c3=O)C(=N)N2O1`, the inhibition is -6.03% (inactive).

Take `Cc1ccc(C(=O)NNC(=O)c2cc3cc4ccccc4nc3s2)cc1`: the inhibition was 31.4% (active).

Take `Cc1cc(O)c(C(=O)/C=C/c2c(F)c(F)c(F)c(F)c2F)c(=O)o1`: the inhibition is 30% (active).

Consider `CC12CN(Cc3ccccc3)CC(C)(CN(Cc3ccccc3)C1)C2=NO`, for which the inhibition was -2.69% (inactive).

Take `CC(=O)Nc1ccc(S(=O)(=O)N2CCC(C(=O)NC3CC3)CC2)cc1`: the inhibition was 3.08% (inactive).

Consider `CCC(C)Cn1c(O)cc2nn(-c3nc4ccccc4s3)c(=O)c-2c1C` (stereo unspecified), for which the inhibition was 81.3% (active).

As to `CCOc1cc(/C=C/C(=O)OCC(=O)NCCN2C(=O)CSC2=O)ccc1OCC(C)C`, the inhibition is 0.893% (inactive).

For `CCn1cc(C(=O)NCCCN2CCCCCC2)c(=O)c2cc(S(=O)(=O)N3CCc4ccccc4C3)ccc21`, the inhibition was 25.6% (active).

For `COc1ccc(N2CCN(C(=O)CNC(=O)c3ccc(C(C)(C)C)cc3)CC2)cc1`, the inhibition was -1.98% (inactive).

On to `CCCNC(=O)C1CC(=O)N(c2ccc(OCc3ccccc3)cc2)C1` (stereo unspecified), for which the inhibition is 0.155% (inactive).

As to `COCCCn1c(C(=O)NC2CCCCC2)cc2c(=O)n3cccc(C)c3nc21`, the inhibition is 2.49% (inactive).

Turning to `COc1ccc(NC(=O)/C(C#N)=C\c2cc(OC)c(OCc3ccc(C(=O)O)cc3)cc2Br)cc1`, the inhibition was 30.5% (active).

Regarding `COc1ccc2oc(=O)cc(CN3CCOCC3)c2c1`, the inhibition is 0.645% (inactive).

As for `COc1ccc(C(NC(=O)C2CCN(CCCc3ccccc3)CC2)c2cccs2)cc1` (stereo unspecified), the inhibition was 0.814% (inactive).

As to `CCc1c(C)c2c(C)[nH]nc2oc1=O`, the inhibition was -0.195% (inactive).

With `Cc1c(C(=O)OCC(=O)N(CCC#N)c2ccccc2)oc2c1ccc1ccccc12`, the inhibition was -4.25% (inactive).

In the case of `O=C1CCCN1C(=O)COc1ccc([N+](=O)[O-])cc1`, the inhibition was 0.0869% (inactive).

Consider `O=C(c1cccc(F)c1)N1CCN(c2ccc([N+](=O)[O-])c(N3CCCCC3)c2)CC1`, for which the inhibition is -9.3% (inactive).

Consider `CCc1ccc(OCC(=O)NCC(c2ccc(Cl)cc2)N2CCCCC2)cc1` (stereo unspecified), for which the inhibition is -9.2% (inactive).

On to `C/C(CC(=O)Nc1ccc(Cl)cc1)=N\NC(=O)C(=O)NCCO`, for which the inhibition is 2.33% (inactive).

Take `O=C(Nc1cccc(-c2nc3ccccc3[nH]2)c1)c1ccc(C(=O)Nc2cccc(-c3nc4ccccc4[nH]3)c2)cc1`: the inhibition was 33.1% (active).

As for `COc1ccc(NC(=O)C2CCC(CNc3c(N4CCCCC4)c(=O)c3=O)CC2)c(OC)c1` (stereo unspecified), the inhibition is 1.77% (inactive).

In the case of `O=C1CC2(CC(c3ccc(Cl)cc3)=NO2)C(=O)N1c1ccccc1` (stereo unspecified), the inhibition is -6.96% (inactive).

For `C[C@@H]1CN([C@@H](C)CO)C(=O)c2cccc(NS(=O)(=O)c3ccc(F)cc3)c2O[C@H]1CN(C)C(=O)NC1CCCCC1`, the inhibition was 4.79% (inactive).

Take `CCC(=O)Nc1ccc2c(c1)nc(CCN1CCN(c3ccccn3)CC1)n2C`: the inhibition is -0.459% (inactive).

Turning to `COc1ccccc1CCNC(=O)C1CCN(C(=O)/C=C/c2ccccc2)CC1`, the inhibition was 1.36% (inactive).

Take `Cc1cc(CNCc2c(C(=O)N(C)Cc3ccccc3)nc3ccccn23)nn1C`: the inhibition was -2.9% (inactive).

Take `COc1cc(-c2nnn(CC(=O)NCc3ccccc3)n2)cc(OC)c1OC`: the inhibition was 1.36% (inactive).

Regarding `CCOc1ccc(NC(=O)c2ccc(CSc3nnnn3C)cc2)cc1`, the inhibition was -3.76% (inactive).

For `C=CCCC(=O)Nc1nc(C)c(-c2csc(Nc3ccc(Cl)cc3)n2)s1`, the inhibition is 12.2% (inactive).

Regarding `CCCn1nnnc1NC(=O)COc1ccc(Cl)cc1C`, the inhibition was 8.48% (inactive).

For `COc1cc(CNC2CCCC2)c(Br)cc1OCc1ccccc1`, the inhibition was -2.14% (inactive).

Take `Cc1cc(C)c2nc(-c3cccnc3)cc(C(=O)Nc3ccc(S(=O)(=O)Nc4onc(C)c4C)cc3)c2c1`: the inhibition is 42.3% (active).

As to `COc1ccc(N=Nc2ccc(O)c(P(=O)(c3ccccc3)c3ccccc3)c2)cc1`, the inhibition is 30.9% (active).

Turning to `Cc1ccc(NC(=O)CN(C)S(=O)(=O)c2cnc[nH]2)cc1C`, the inhibition is -2.1% (inactive).

In the case of `O=C(NC(Cc1c[nH]c2ccccc12)C(=O)N/N=C/c1ccc(Br)cc1)c1cccs1` (stereo unspecified), the inhibition is 32% (active).

Consider `Cc1ccc(NC(=O)N2CCC(c3nc4c(nnn4Cc4c(F)cccc4Cl)c(=O)[nH]3)CC2)cc1`, for which the inhibition was 22.9% (inactive).

With `CON(C)S(=O)(=O)c1ccc2c(c1)NC(=O)C1CCCN21` (stereo unspecified), the inhibition was 10.3% (inactive).

In the case of `FC(F)(F)C1CCCN(c2nsc3ccccc23)C1` (stereo unspecified), the inhibition was 34.7% (active).

For the molecule `Cc1cccn2c(CN(C)C3CCCc4ccccc43)c(C(=O)N3CCOCC3)nc12` (stereo unspecified), the inhibition was -3.79% (inactive).

In the case of `O=c1oc(-c2ccco2)nc2sc3c(c12)CCCCC3`, the inhibition is -5.51% (inactive).

`C=CCN1C(=O)C(O)(CC(=O)c2ccccn2)c2ccccc21` (stereo unspecified): the inhibition is 13.4% (inactive).

As for `Cc1cc(OCCCC(=O)Nc2cc(S(=O)(=O)N3CCOCC3)ccc2N2CCOCC2)ccc1Cl`, the inhibition was -12.2% (inactive).

For the molecule `Oc1ccc(C2Nc3cccc4cccc(c34)N2)cc1`, the inhibition was 57.7% (active).

Regarding `Cc1c(CN2CCCCC2)c(O)n(CCO)c(=O)c1C#N`, the inhibition is -2.39% (inactive).

Turning to `Cc1ccc(N(CC(=O)NCC2CCCO2)C(=O)CNS(=O)(=O)c2ccc(Cl)cc2)cc1` (stereo unspecified), the inhibition is 2.66% (inactive).

As to `CC/C(=N\O)C(C)(C)/[N+]([O-])=C/c1ccc(Br)cc1`, the inhibition is -4.93% (inactive).

For the molecule `Cc1ccc2nc(/C(C#N)=C\c3ccc(OC(=O)c4cccs4)cc3)[nH]c2c1`, the inhibition was 40.4% (active).

As to `Cc1cc(C(=O)OC(C)C(=O)NC2CCCCC2C)c(C)o1` (stereo unspecified), the inhibition is -0.327% (inactive).

Take `Cc1cccc(NC(=O)CSC(N)=O)c1C`: the inhibition is -2.73% (inactive).

For the molecule `CCOc1ccc2nc(C(=O)N3CCCC(C)C3)sc2c1` (stereo unspecified), the inhibition was -8.67% (inactive).

For the molecule `CCC(C(=O)OC)n1cnc2c(oc3ccccc32)c1=O` (stereo unspecified), the inhibition was -0.579% (inactive).
